# Target: T1, Methionyl-tRNA synthetase, putative (Leishmania donovani (strain BPK282A1)) (UniProt E9BF75)
# T1 sequence (whole entry): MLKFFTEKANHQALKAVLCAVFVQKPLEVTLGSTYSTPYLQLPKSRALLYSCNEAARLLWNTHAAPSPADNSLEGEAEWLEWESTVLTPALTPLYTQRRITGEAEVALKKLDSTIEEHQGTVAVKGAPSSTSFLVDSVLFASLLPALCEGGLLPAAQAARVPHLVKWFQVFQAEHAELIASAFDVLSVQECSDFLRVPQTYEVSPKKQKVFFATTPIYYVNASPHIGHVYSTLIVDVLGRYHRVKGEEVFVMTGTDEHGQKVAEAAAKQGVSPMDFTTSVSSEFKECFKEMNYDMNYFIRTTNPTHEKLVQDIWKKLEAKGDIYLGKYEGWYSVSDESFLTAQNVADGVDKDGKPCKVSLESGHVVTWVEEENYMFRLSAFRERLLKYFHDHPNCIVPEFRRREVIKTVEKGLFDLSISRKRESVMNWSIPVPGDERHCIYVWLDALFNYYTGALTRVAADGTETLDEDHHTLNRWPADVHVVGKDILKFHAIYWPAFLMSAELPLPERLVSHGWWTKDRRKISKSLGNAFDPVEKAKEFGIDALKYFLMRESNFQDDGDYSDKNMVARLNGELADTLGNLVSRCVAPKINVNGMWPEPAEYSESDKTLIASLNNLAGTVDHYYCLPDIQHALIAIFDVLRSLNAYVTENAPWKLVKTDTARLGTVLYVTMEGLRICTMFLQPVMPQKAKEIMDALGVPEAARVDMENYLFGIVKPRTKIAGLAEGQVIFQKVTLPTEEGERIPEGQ
# Test: Leishmania donovani Methionine tRNA synthetase (LdMetRS):v7. Dose response assay
# Assay type: functional
# Set-up: conc 80 nM, time 150 minutes
smiles,measurement,setting,value
NS(=O)(=O)c1cccnc1NC1CCCCC1,PXC50,MAX_EFFECT 6.986027944,< 4
OCCCNc1ccnc(Cl)n1,PXC50,MAX_EFFECT 7.32177264,< 4
NS(=O)(=O)c1cccnc1Nc1cc(O)ccn1,PXC50,MAX_EFFECT 7.407407407,< 4
Cn1ncc2c(NCCO)nc(NCC3CCCO3)nc21 (stereo unspecified),PXC50,MAX_EFFECT 7.969639469,< 4
CN1CCC(CNCc2cc(Cl)cc(Cl)c2)CC1,PXC50,MAX_EFFECT 8.986615679,< 2.7
CN(c1nc(NCCO)c2cnn(C)c2n1)C1CCS(=O)(=O)C1 (stereo unspecified),PXC50,MAX_EFFECT 9.248554913,< 4
FC(F)(F)CCNCc1cc(Cl)cc(Cl)c1,PXC50,MAX_EFFECT 11.28107075,< 2.7
Cn1ncc2c(NCCO)nc(NCCc3ccccc3)nc21,PXC50,MAX_EFFECT 11.85185185,< 4
c1ccc(-c2nc(N3CCOCC3)c3sccc3n2)cc1,PXC50,MAX_EFFECT 16.2962963,< 4
Clc1cc(Cl)cc(CNCC2CCOCC2)c1,PXC50,MAX_EFFECT 17.78202677,< 2.7
CN1CCn2cc/c(=N\c3ccc(F)c(F)c3)nc21,PXC50,MAX_EFFECT 18.13084112,< 4
Clc1cc(Cl)cc(CNCc2ncc[nH]2)c1,PXC50,MAX_EFFECT 20.45889101,< 2.7
Clc1cc(Cl)cc(CNCc2cccnc2)c1,PXC50,MAX_EFFECT 23.51816444,< 2.7
Cc1cc(CNCc2cc(Cl)cc(Cl)c2)no1,PXC50,MAX_EFFECT 24.66539197,< 2.7
Cn1ncc2c(N3CCCCC3)nc(Nc3ccccc3)nc21,PXC50,MAX_EFFECT 27.40740741,< 4
COc1cccc(NC(=O)N2CCCc3ccccc32)c1,PXC50,MAX_EFFECT 45.28301887,< 4
Cn1ncc2c(NC3CC3)nc(Nc3ccc(F)c(F)c3)nc21,PXC50,MAX_EFFECT 47.9245283,< 4
NS(=O)(=O)c1cccnc1Nc1ccc(F)c(F)c1,PXC50,MAX_EFFECT -0.759013283,< 4
CN(CCO)c1ccnc(Nc2ccc(F)c(F)c2)n1,PXC50,"BOTTOM 0.294483603, HILLSLOPE 0.87168646, MAX_EFFECT 90.28037383, TOP 97.37088088",5.27
C[C@@H](CO)Nc1nc(Nc2ccc(F)c(F)c2)nc2c1cnn2C,PXC50,"BOTTOM 0.900407202, HILLSLOPE 1.012545194, MAX_EFFECT 78.11320755, TOP 96.15766895",4.67
Clc1cc(Cl)cc(CNCc2ccc3[nH]ncc3c2)c1,PXC50,"BOTTOM 1.106249154, HILLSLOPE 1.041028332, MAX_EFFECT 65.20076482, TOP 65.36183651",3.99
Cn1ncc2c(NCCO)nc(Nc3cccc(Cl)c3)nc21,PXC50,"BOTTOM 2.482705833, HILLSLOPE 1.074607965, MAX_EFFECT 81.43133462, TOP 87.71460066",5.07
OCCNc1ccnc(Nc2ccc(F)c(F)c2)n1,PXC50,"BOTTOM 2.684604701, HILLSLOPE 0.866541634, MAX_EFFECT 62.24299065, TOP 102.5858947",4.2
Clc1cc(Cl)cc(CNCc2ccc3[nH]ccc3c2)c1,PXC50,"BOTTOM 7.303470977, HILLSLOPE 1.421171765, MAX_EFFECT 85.85086042, TOP 90.87319761",4.04
Cn1ncc2c(NCCO)nc(Nc3cccc(F)c3)nc21,PXC50,"BOTTOM 8.925751042, HILLSLOPE 1.252459196, MAX_EFFECT 66.66666667, TOP 81.92338456",4.47
Clc1cc(Cl)cc(NCc2ccncc2)c1,PXC50,"BOTTOM -1.202484297, HILLSLOPE 0.574759938, MAX_EFFECT 66.34799235, TOP 100.0",3.3
Clc1cc(Cl)cc(NCc2cccnc2)c1,PXC50,"BOTTOM -6.720584862, HILLSLOPE 0.561777258, MAX_EFFECT 60.61185468, TOP 100.0",3.18
COc1cc(Nc2ncccc2S(N)(=O)=O)cc(C(F)(F)F)c1,PXC50,MAX_EFFECT 0.199600798,< 4
Cc1noc(CCNc2nc(NCCO)c3cnn(C)c3n2)n1,PXC50,MAX_EFFECT 0.580270793,< 4
NS(=O)(=O)c1cccnc1Nc1cccc(F)c1,PXC50,MAX_EFFECT 1.518026565,< 4
Cn1cc(C(=O)N2CCc3ccccc32)c2ccccc21,PXC50,MAX_EFFECT 1.851851852,< 4
OCCNc1ccnc(Cl)n1,PXC50,MAX_EFFECT 3.551401869,< 4
COc1cc(NC(=O)c2cccc3cccnc23)c(OC)cc1Cl,PXC50,MAX_EFFECT 3.703703704,< 4
Cn1ncc2c(NCCO)nc(NCCO)nc21,PXC50,MAX_EFFECT 3.795066414,< 4
C[C@H](CO)Nc1nccc(Cl)n1,PXC50,MAX_EFFECT 4.672897196,< 4
C[C@H](CO)Nc1ccnc(Cl)n1,PXC50,MAX_EFFECT 5.046728972,< 4
COc1ccccc1NC(=O)Nc1nn(C)c2ccccc12,PXC50,MAX_EFFECT 5.420560748,< 4
COc1ccccc1NC(=O)Nc1cc(C(N)=O)ccc1OC,PXC50,MAX_EFFECT 5.420560748,< 4
C[C@H](CO)Nc1nccc(Nc2ccc(F)c(F)c2)n1,PXC50,MAX_EFFECT 6.165703276,< 4
Cc1cc(CNc2cc(Cl)cc(Cl)c2)no1,PXC50,MAX_EFFECT 7.456978967,< 2.7
NS(=O)(=O)c1cccnc1Nc1cncnc1,PXC50,MAX_EFFECT 8.518518519,< 4
Clc1cc(Cl)cc(NCCc2ccccc2)c1,PXC50,MAX_EFFECT 9.751434034,< 2.7
CN(C)c1nc(NCCO)c2cnn(C)c2n1,PXC50,MAX_EFFECT 10.24667932,< 4
Cn1ncc2c(NCCO)nc(N3CCCCC3)nc21,PXC50,MAX_EFFECT 10.78998073,< 4
Clc1cc(Cl)cc(CNC2COC2)c1,PXC50,MAX_EFFECT 15.10516252,< 2.7
COc1ccccc1NC(=O)Nc1cccc(N)c1,PXC50,MAX_EFFECT 17.00934579,< 4
Cn1ncc2c(NCCO)nc(NC3CCOCC3)nc21,PXC50,MAX_EFFECT 17.34104046,< 4
COc1ccccc1NC(=O)Nc1nn(C)c2cccc(OC)c12,PXC50,MAX_EFFECT 17.77777778,< 4
Clc1cc(Cl)cc(NC2COC2)c1,PXC50,MAX_EFFECT 18.9292543,< 2.7
COc1cccc(NC(=O)N2CCOc3ccccc32)c1,PXC50,MAX_EFFECT 19.53578337,< 4
Cc1cnn(C)c1CNCc1cc(Cl)cc(Cl)c1,PXC50,MAX_EFFECT 20.07648184,< 2.7
Cn1ncc2c(NCCO)nc(NCCS(=O)(=O)N3CCOCC3)nc21,PXC50,MAX_EFFECT 23.12138728,< 4
Cc1cnn(C)c1CNc1cc(Cl)cc(Cl)c1,PXC50,MAX_EFFECT 23.51816444,< 2.7
C[C@@H](CO)Nc1ccnc(Nc2cccc(F)c2)n1,PXC50,MAX_EFFECT 30.05780347,< 4
COc1ccccc1NC(=O)NCC1CCCCC1,PXC50,MAX_EFFECT 34.20560748,< 4
COc1ccncc1NC(=O)N1CCCc2ccccc21,PXC50,MAX_EFFECT 36.98113208,< 4
Clc1cc(Cl)cc(CNCc2ccccn2)c1,PXC50,MAX_EFFECT 45.69789675,< 2.7
CC(C)N1CCN(c2ccc3ccc(C(=O)NC4CCCC4)cn23)CC1,PXC50,"BOTTOM 0.093, HILLSLOPE 1.274308059, MAX_EFFECT 67.28971963, TOP 100.0",4.24
same,PXC50,"BOTTOM -1.582312145, HILLSLOPE 1.245531895, MAX_EFFECT 64.39909297, TOP 98.29335099",4.24
Cc1nc(N2CCc3ccccc3C2)c2c3c(sc2n1)CCC3,PXC50,"BOTTOM 1.539204696, HILLSLOPE 1.85727021, MAX_EFFECT 61.30653266, TOP 67.5568533",4.58
same,PXC50,"BOTTOM -2.995522408, HILLSLOPE 1.216214635, MAX_EFFECT 78.37837838, TOP 108.7860492",4.36

# — ChEMBL document CHEMBL3988442, “University of Dundee, Small-Polar-MMV Screening Library” (2021)
